IDE exosite inh: insulin-degrading enzyme (human) exo-site inhibition; purified IDE, FL-6b probe fluorescence polarization; hits give low values; z-score at 20 µM; 17,000 tested, 6.3% active;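 active = z-score of -3 or lower, meaning strong loss of probe binding signal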;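 note: His-tagged human IDE residues 42-1019 made in E. coli with 30 nM FL-6b probe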
The depositor's hits bear a star. This is one part of a sample in which hits are shown more often than they occur.

Results for N#C[C@H]1[C@H](c2ccc(C#Cc3ccc(F)cc3)cc2)[C@H](CO)N1C(=O)C1CCCC1 ?
IDE exosite inh: 4

How did Cc1ccc(-c2ccc([C@H]3[C@@H](CO)N4C(=O)CN(C(=O)Nc5ccc(F)cc5)C[C@@H]34)cc2)cc1 do in these assays?
IDE exosite inh: 0.92

What do the screens show for `Cc1cccc(-c2ccc([C@@H]3[C@@H](CO)N4CCCCN(CCC(F)(F)F)C[C@@H]34)cc2)c1`?
IDE exosite inh: -0.68

What do the screens show for `CO[C@H]1CC[C@@H]2CCOc3c(C#N)cccc3C(=O)N(C)C[C@@H](c3ccccc3)CC(=O)N(C)C[C@@H]1O2`?
IDE exosite inh: 0.37

How did COc1ccc(C#Cc2ccc([C@H]3[C@H](CO)N4C(=O)CN(C(=O)c5ccccc5)C[C@@H]34)cc2)cc1 do in these assays?
IDE exosite inh: 1.9

How did COCCN(C[C@@H]1[C@@H](c2ccccc2)[C@H](CO)N1C(C)=O)C(=O)c1cccnc1 do in these assays?
IDE exosite inh: 0.075

How did Cn1cnc(S(=O)(=O)N2CCCCN3[C@H](CO)[C@H](c4ccc(-c5cccc(F)c5)cc4)[C@@H]3C2)c1 do in these assays?
IDE exosite inh: 2.5

What do the screens show for `CN(C)C(=O)c1cccc(-c2ccc([C@@H]3[C@H](CO)N4CCCCN(CCC(F)(F)F)C[C@@H]34)cc2)c1`?
IDE exosite inh: 2

What do the screens show for `Cc1ccc(CN2CC(=O)N3[C@H](CO)[C@@H](c4ccc(-c5ccccc5F)cc4)[C@H]3C2)cc1`?
IDE exosite inh: 2

How did OC[C@@H]1[C@@H](c2ccc(-c3ccccc3F)cc2)[C@H]2CN(Cc3cccnc3)CCCCN12 do in these assays?
IDE exosite inh: -2.7

How did Fc1cccc(-c2ccc(C3[C@@H]4CN(Cc5cccnc5)C[C@H]3N4)cc2)c1 (stereo partly drawn) do in these assays?
IDE exosite inh: 1.4

How did COc1ccc2c3c(n(C)c2c1)[C@@H](CO)N(Cc1ccc(Cl)cc1)CC31CN(C(=O)NC(C)C)C1 do in these assays?
IDE exosite inh: 0.21

What do the screens show for `C[C@H](O)C#Cc1ccc([C@H]2[C@@H](CO)N3CCCCN(S(=O)(=O)c4ccccc4)C[C@@H]23)cc1`?
IDE exosite inh: 3.7

How did OC[C@H]1[C@@H](c2ccc(/C=C/c3ccccc3)cc2)[C@@H]2CN(Cc3cccnc3)CCCCN12 do in these assays?
IDE exosite inh: -4.4*

What do the screens show for `O=C(CN1CCOCC1)N1CCCCN2[C@H](C1)[C@@H](c1ccc(C#Cc3ccccc3F)cc1)[C@@H]2CO`?
IDE exosite inh: -5*

Results for COc1ccccc1C#Cc1ccc([C@@H]2[C@@H](CO)N(C(=O)C3CCC3)[C@H]2C#N)cc1 ?
IDE exosite inh: -4.2*

Results for COc1cccc(-c2ccc([C@H]3[C@@H](CO)N4C(=O)CN(C(=O)C5CCCCC5)C[C@@H]34)cc2)c1 ?
IDE exosite inh: -6.3*

How did C/C=C/c1ccc(C2[C@@H]3CN(C(=O)Cc4ccncc4)C[C@H]2N3)cc1 (stereo partly drawn) do in these assays?
IDE exosite inh: 2.8

What do the screens show for `O=C(CC1CC1)N1CC(=O)N2[C@@H](CO)[C@@H](c3ccc(C#Cc4cccc(F)c4)cc3)[C@@H]2C1`?
IDE exosite inh: -0.61

What do the screens show for `C[C@H]1CN([C@@H](C)CO)C(=O)c2cc(NS(=O)(=O)c3cn(C)cn3)ccc2O[C@@H]1CN(C)S(=O)(=O)c1ccc(F)cc1`?
IDE exosite inh: 0.64

Results for CCNC(=O)c1cc2c(c(-c3cccc(Br)c3)n1)[C@H](CCO)NC2 ?
IDE exosite inh: 3.3

What do the screens show for `C[C@H]1CN([C@@H](C)CO)C(=O)CCCn2nncc2CO[C@H]1CN(C)C(=O)Nc1ccc(-c2cccs2)cc1`?
IDE exosite inh: -0.085

How did CC(C)NC(=O)N1[C@H](CO)[C@H](c2ccc(-c3ccc(F)cc3)cc2)[C@@H]1C#N do in these assays?
IDE exosite inh: 0.073

How did Cc1cccc(-c2ccc([C@H]3[C@@H](CO)N4CCCCN(Cc5cncnc5)C[C@@H]34)cc2)c1 do in these assays?
IDE exosite inh: -1.1

Results for COc1ccccc1-c1ccc([C@@H]2[C@@H](CO)N3CCCCN(C(=O)CN4CCOCC4)C[C@H]23)cc1 ?
IDE exosite inh: 1.9

Results for COc1cccc(C#Cc2ccc([C@H]3[C@H]4CN(C(C)=O)CC(=O)N4[C@H]3CO)cc2)c1 ?
IDE exosite inh: -7.9*

How did O=C(NC1CCCC1)N1[C@@H]2CNC[C@H]1C2c1ccc(-c2cccnc2)cc1 (stereo partly drawn) do in these assays?
IDE exosite inh: -0.49

How did COc1ccc(C#Cc2ccc([C@@H]3[C@@H](CO)N4C(=O)CN(C(C)=O)C[C@H]34)cc2)cc1 do in these assays?
IDE exosite inh: 3.6

What do the screens show for `Cc1ccc(-c2ccc([C@H]3[C@H](CO)N4CCCCN(C(=O)c5ccncc5)C[C@@H]34)cc2)cc1`?
IDE exosite inh: -0.74

Results for Cc1ccccc1-c1ccc2c(c1)O[C@H](CN(C)C(=O)Nc1ccc(C(F)(F)F)cc1)[C@@H](C)CN([C@@H](C)CO)S2(=O)=O ?
IDE exosite inh: 0.15

How did COCC(=O)N1[C@H](C#N)[C@@H](c2ccc(C#Cc3ccccc3F)cc2)[C@H]1CO do in these assays?
IDE exosite inh: -3.9*

Results for COc1cccc(-c2ccc(C3[C@H]4CNC[C@@H]3N4CC3CCCCC3)cc2)c1 (stereo partly drawn) ?
IDE exosite inh: 1.3

What do the screens show for `COc1ccc(-c2ccc([C@H]3[C@@H](C#N)N(C(=O)c4cccc(F)c4)[C@H]3CO)cc2)cc1`?
IDE exosite inh: 3.1

Results for COCC(=O)N1CCCCN2[C@H](CO)[C@H](c3ccc(-c4ccc(C)cc4)cc3)[C@H]2C1 ?
IDE exosite inh: 0.099

How did N#Cc1cccc(-c2ccc(C3[C@@H]4CN(C(=O)c5cccnc5)C[C@H]3N4)cc2)c1 (stereo partly drawn) do in these assays?
IDE exosite inh: -0.62

Results for Cc1ccccc1-c1ccc([C@H]2[C@@H](CO)N3CCCCN(C(=O)Nc4ccc(F)cc4)C[C@H]23)cc1 ?
IDE exosite inh: -7.1*

What do the screens show for `CCCC#Cc1ccc([C@@H]2[C@H]3CN(S(C)(=O)=O)CCCCN3[C@H]2CO)cc1`?
IDE exosite inh: 0.53

How did O=C(c1ccccc1F)N1CC(=O)N2[C@@H](CO)[C@@H](c3ccc(C#Cc4ccccc4)cc3)[C@@H]2C1 do in these assays?
IDE exosite inh: -1.2

How did O=C(c1ccncc1)N1CCCCN2[C@H](C1)[C@H](c1ccc(-c3ccccc3)cc1)[C@@H]2CO do in these assays?
IDE exosite inh: 1.9

How did COc1cccc(S(=O)(=O)N2CCCCN3[C@@H](CO)[C@H](c4ccc(-c5ccccc5)cc4)[C@@H]3C2)c1 do in these assays?
IDE exosite inh: 2.5

What do the screens show for `COc1cccc(-c2ccc([C@H]3[C@@H](CO)N4CCCCN(S(=O)(=O)c5cccs5)C[C@H]34)cc2)c1`?
IDE exosite inh: 0.91

Results for O=C(c1cccc(F)c1)N1CC(=O)N2[C@H](CO)[C@@H](c3ccc(C#Cc4ccc(F)cc4)cc3)[C@@H]2C1 ?
IDE exosite inh: 1.3

Results for O=C(C1CCCC1)N1CC(=O)N2[C@@H](CO)[C@H](c3ccc(-c4ccccc4F)cc3)[C@@H]2C1 ?
IDE exosite inh: -5.7*

What do the screens show for `N#C[C@@H]1[C@H](c2ccc(-c3cncnc3)cc2)[C@H](CO)N1C(=O)C1CCC1`?
IDE exosite inh: 2.8

What do the screens show for `N#Cc1ccc(-c2cccc(-c3nc(C(=O)O)cc4c3[C@H](CCO)N(CC3CCOCC3)C4)c2)cc1`?
IDE exosite inh: -0.86
